From the supplement of paper PMC4962491
± gives the standard deviation of the averaged measurements.

System: FaDu
Assay: mitochondrial oxygen consumption rate normalised to cell number, Z score vs plate DMSO wells; higher = higher oxygen consumption (negative = OCR reduction)
Settings: treatment time 24 h, assay medium: 5 mM glucose, 5 mM pyruvate, 4 mM glutamine
Method: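 Secondary screen: FaDu cells were incubated 24 h with the top 130 primary hits at 0.08, 0.4, 2 or 10 uM. Mitochondrial-specific OCR (basal minus antimycin A) was measured on a Seahorse XF96 in medium with 5 mM glucose, 5 mM pyruvate and 4 mM glutamine and normalised to Hoechst cell number. OCR score = (OCR - mean of plate DMSO wells) / SD of plate DMSO wells. Three repeats.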
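Note: compound exposure in DMEM (4 mM L-glutamine, 5 mM glucose), antimycin A injected at 2 µM after the basal reading and its residual OCR subtracted from basal.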

| Compound | mitochondrial oxygen consumption rate normalised (0.08 µM) | mitochondrial oxygen consumption rate normalised (0.4 µM) | mitochondrial oxygen consumption rate normalised (2 µM) | mitochondrial oxygen consumption rate normalised (10 µM) |
| --- | --- | --- | --- | --- |
| CNC(=O)c1cc(Oc2ccc(NC(=O)Nc3ccc(Cl)c(C(F)(F)F)c3)cc2)ccn1 | -1.33 ± 0.69 | -0.411 ± 0.42 | -1.86 ± 0.2 | -12.1 ± 0.9 |
| O=C(Nc1ccc([N+](=O)[O-])cc1Cl)c1cc(Cl)ccc1O | -1.26 ± 1.4 | -0.286 ± 0.41 | 0.259 ± 0.76 | -12.5 ± 0.17 |
| CO[C@H](C(=O)[C@@H](O)[C@@H](C)O)[C@@H]1Cc2cc3cc(O[C@H]4C[C@@H](O[C@@H]5C[C@@H](O)[C@H](O)[C@@H](C)O5)[C@H](O)[C@@H](C)O4)c(C)c(O)c3c(O)c2C(=O)[C@H]1O[C@H]1C[C@@H](O[C@@H]2C[C@@H](O)[C@@H](O[C@@H]3C[C@](C)(O)[C@H](O)[C@@H](C)O3)[C@@H](C)O2)[C@H](O)[C@@H](C)O1 | -4.64 ± 1.4 | -7.12 ± 0.33 | -7.79 ± 0.54 | -8.14 ± 0.52 |
| CC(C(O)c1ccc(O)cc1)N1CCC(Cc2ccccc2)CC1 (configuration not stated) | 0.382 ± 1.5 | 0.565 ± 0.59 | -0.938 ± 1.3 | 0.802 ± 0.91 |
| COc1cccc2c1C(=O)c1c(O)c3c(c(O)c1C2=O)C[C@@](O)(C(C)=O)C[C@@H]3O[C@H]1C[C@H](N)[C@H](O)[C@H](C)O1 | 1.45 ± 1.5 | -2.21 ± 0.4 | -6.3 ± 0.54 |  |
| C=CCOC(Cn1ccnc1)c1ccc(Cl)cc1Cl (configuration not stated) | -0.655 ± 2.4 | 0.416 ± 2.9 | -0.3 ± 1.2 | -0.245 ± 0.57 |
| O=C1C(O)=C([C@H]2CC[C@H](c3ccc(Cl)cc3)CC2)C(=O)c2ccccc21 | -0.607 ± 2.4 | 1.63 ± 1.6 | -0.111 ± 2.5 | -3.55 ± 2.2 |
| CCCCCCCCCCCCCCCC[N+](C)(C)C | 0.46 ± 0.86 | -0.326 ± 1 | -10.1 ± 0.48 |  |
| COc1cc(O)c(C(=O)c2ccccc2)cc1S(=O)(=O)O | 0.104 ± 1.6 | 1.17 ± 0.81 | -0.346 ± 2.5 | -1.77 ± 1 |
| CC(=O)O[C@H]1C[C@@]2(C)[C@@H](C[C@@H](O)[C@H]3[C@@]4(C)CC[C@@H](O)[C@@H](C)[C@@H]4CC[C@@]32C)/C1=C(\CCC=C(C)C)C(=O)O | 0.246 ± 2.1 | -0.851 ± 1.9 | 0.0549 ± 0.78 | -0.138 ± 1.1 |
| CC(=O)Oc1ccccc1C(=O)Nc1ncc([N+](=O)[O-])s1 | 0.233 ± 1.2 | 1.38 ± 0.59 | 1.82 ± 0.7 | 1.49 ± 1.2 |
| CCc1c2c(nc3ccc(OC(=O)N4CCC(N5CCCCC5)CC4)cc13)-c1cc3c(c(=O)n1C2)COC(=O)[C@]3(O)CC | 0.871 ± 0.77 | 1.67 ± 1.4 | 1.27 ± 0.31 | -4.72 ± 1 |
| COc1cc([C@@H]2c3cc4c(cc3[C@@H](O[C@@H]3O[C@@H]5CO[C@@H](c6cccs6)O[C@H]5[C@H](O)[C@H]3O)[C@H]3COC(=O)[C@H]23)OCO4)cc(OC)c1O |  |  | -7.82 ± 1.4 |  |
| COc1cc([C@@H]2c3cc4c(cc3[C@@H](O[C@@H]3O[C@@H]5CO[C@@H](c6cccs6)O[C@H]5[C@H](O)[C@H]3O)[C@H]3COC(=O)[C@H]23)OCO4)cc(OC)c1O [Teniposide] | 0.487 ± 1.3 | 0.0174 ± 0.54 |  |  |
| O=[N+]([O-])c1ccc(O)c2ncccc12 | 0.333 ± 0.4 | 1.67 ± 1.1 | -0.415 ± 1.2 | -3.63 ± 2.5 |
| Oc1c(Br)cc(Br)c2cccnc12 | 0.816 ± 1.4 | 1.29 ± 1 | -0.243 ± 2.5 | -3.74 ± 2 |
| CCCCCCCCCCCCC[N+](C)(C)Cc1ccccc1 | -1.59 ± 1.3 | -3.65 ± 1.3 | -11.5 ± 0.21 |  |
| Nc1nc2[nH]cnc2c(=S)[nH]1 | -1.04 ± 1.9 | -0.865 ± 0.14 | -5.57 ± 0.33 | -5.01 ± 1.4 |
| CCCCCCCCCCCCCCCC[N+](C)(C)CCN(Cc1ccc(OC)cc1)c1ncccn1 | 0.201 ± 1.1 | 1.55 ± 0.82 | 0.248 ± 1.4 | -5.99 ± 0.8 |
| CCc1cc(Cl)c(OC)c(C(=O)NC[C@@H]2CCCN2CC)c1O | 0.346 ± 0.99 | 1.18 ± 0.45 | 0.712 ± 2.1 | 0.556 ± 2.2 |
| CCCCCCCCCc1ccc(OCCOCCOCCOCCOCCOCCOCCOCCOCCO)cc1 | 0.0515 ± 1 | 0.101 ± 0.62 | -3.38 ± 0.78 | -7.69 ± 0.55 |
| C[n+]1cc2c3c(ccc2c2ccc4cc5c(cc4c21)OCO5)OCO3 | 0.385 ± 0.96 | 0.59 ± 0.68 | -0.66 ± 2.1 | -3.47 ± 3.3 |
| Nc1ccc2cc3ccc(N)cc3nc2c1 | 0.988 ± 0.79 | 1.43 ± 0.73 | -2.56 ± 1.5 | -6.68 ± 1.4 |
| COc1c2occc2cc2ccc(=O)oc12 | -0.411 ± 1.2 | 0.146 ± 0.75 | -0.807 ± 2.3 | -1.8 ± 2.2 |
| CC(C)(C)CC(C)(C)c1ccc(OCCOCC[N+](C)(C)Cc2ccccc2)cc1 | -0.0571 ± 1.2 | 0.0149 ± 0.7 | -6.66 ± 0.41 | -13 ± 0.41 |
| CN(C)c1ccc(C(=C2C=CC(=[N+](C)C)C=C2)c2ccc(N(C)C)cc2)cc1 | -0.504 ± 1.3 | -6.33 ± 1.1 | -13.3 ± 0.17 |  |
| CN(C)CCCN1c2ccccc2CCc2ccccc21 | -0.638 ± 1.5 | -0.388 ± 0.95 | -0.981 ± 1.9 | -0.576 ± 1.4 |

| Compound | mitochondrial oxygen consumption rate normalised (0.08 µM) | mitochondrial oxygen consumption rate normalised (0.4 µM) | mitochondrial oxygen consumption rate normalised (2 µM) | mitochondrial oxygen consumption rate normalised (10 µM) |
| --- | --- | --- | --- | --- |
| Cc1ccc2c(Br)cc(Br)c(OC(=O)c3ccccc3)c2n1 | 1.43 ± 0.79 | 0.324 ± 0.71 | -3.89 ± 1.2 | -4.73 ± 1.5 |
| S=c1[nH]cnc2nc[nH]c12 | 0.147 ± 1.5 | 0.888 ± 1.4 | -2.8 ± 1.2 | -2.54 ± 0.98 |
| N=C(N)c1ccc(OCCCCCOc2ccc(C(=N)N)cc2)cc1 | 0.754 ± 1.1 | -0.0335 ± 0.92 | -2.03 ± 2.2 | -6.65 ± 1.6 |
| C[C@]12CC[C@@H]3c4ccc(O)cc4CC[C@H]3[C@@H]1CC[C@@H]2OC(=O)CCC1CCCC1 | 0.0173 ± 1.4 | 0.582 ± 0.51 | 0.375 ± 0.83 | -0.125 ± 1.5 |
| CCC(C)n1ncn(-c2ccc(N3CCN(c4ccc(OCC5COC(Cn6cncn6)(c6ccc(Cl)cc6Cl)O5)cc4)CC3)cc2)c1=O (configuration not stated) | 0.265 ± 1.4 | 1.4 ± 0.68 | -0.554 ± 1.1 | -4.35 ± 1.6 |
| CC(C)NCC(O)COc1ccc(CC(N)=O)cc1 (configuration not stated) | 0.23 ± 1.7 | 0.806 ± 0.77 | 0.178 ± 1 | -0.73 ± 1.5 |
| CCOC(=O)CCC(=O)O[C@H]1[C@H](O[C@@H]2[C@@H](C)[C@H](O[C@H]3C[C@@](C)(OC)[C@@H](O)[C@H](C)O3)[C@@H](C)C(=O)O[C@H](CC)[C@@](C)(O)[C@H](O)[C@@H](C)C(=O)[C@H](C)C[C@@]2(C)O)O[C@H](C)C[C@@H]1N(C)C | -0.00592 ± 1.6 | 0.83 ± 0.89 | -0.161 ± 1.9 | 1.22 ± 0.77 |
| CCN(CC)C(=O)c1cccnc1 | 0.606 ± 0.97 | -0.942 ± 0.098 | -1.02 ± 1.1 | -1.48 ± 0.69 |
| CCCCC(CC)CN=C(N)N=C(N)NCCCCCCNC(N)=NC(N)=NCC(CC)CCCC (configuration not stated) | -1.69 ± 0.36 | 1.12 ± 0.29 | -0.611 ± 2 | -10.4 ± 0.54 |
| COc1cccc2c1C(=O)c1c(O)c3c(c(O)c1C2=O)C[C@@](O)(C(=O)CO)C[C@@H]3O[C@H]1C[C@H](N)[C@@H](O)[C@H](C)O1 | -0.0709 ± 0.37 | 1.4 ± 1 | 1.18 ± 1.4 | 1.58 ± 2.4 |
| N=C(N)NC(=N)NCCc1ccccc1 | 0.684 ± 1.6 | 0.605 ± 0.9 | -0.479 ± 0.84 | -5.11 ± 1.6 |
| Nc1ncn([C@@H]2O[C@H](CO)[C@@H](O)[C@H]2O)c(=O)n1 | -0.369 ± 1.5 | 1.15 ± 0.3 | -1.48 ± 1.4 | -2.3 ± 1.5 |
| Cc1cc(C(C)(C)CC(C)(C)C)ccc1OCCOCC[N+](C)(C)Cc1ccccc1 | -1.05 ± 0.63 | 0.588 ± 0.44 | -5.29 ± 1.2 | -12.6 ± 0.23 |
| CC[n+]1c(-c2ccccc2)c2cc(N)ccc2c2ccc(N)cc21 | -0.559 ± 1.1 | -1.04 ± 0.79 | -3.43 ± 2.4 | -6.28 ± 1.8 |
| CCOc1ccc2nc3cc(N)ccc3c(N)c2c1 | -0.404 ± 1.3 | 0.17 ± 0.56 | -3.32 ± 0.28 | -6.87 ± 0.83 |
| Cc1cc(C2CCCCC2)n(O)c(=O)c1 | -0.736 ± 1.4 | 1.35 ± 1 | -3.51 ± 0.86 | -3.81 ± 1.9 |
| CCCCCCCCCCCCCCCCCCCCCCO | 0.402 ± 1.5 | 0.592 ± 1.3 | 0.538 ± 0.35 | -0.999 ± 1.9 |
| CC(=O)[C@H]1CC[C@H]2[C@@H]3CCC4=CC(=O)CC[C@]4(C)[C@H]3CC[C@]12C | -0.339 ± 1.3 | 0.321 ± 0.92 | -0.631 ± 1.3 | -1.18 ± 0.26 |
| Nc1nc(Cl)nc2c1ncn2[C@H]1C[C@H](O)[C@@H](CO)O1 [Cladribine] | 0.0971 ± 0.62 | 1.11 ± 0.78 | 0.797 ± 2 | -0.553 ± 2.5 |
| C#C[C@]1(O)CC[C@H]2[C@@H]3CCC4=CC(=O)CC[C@@H]4[C@H]3CC[C@@]21CC | 0.538 ± 0.4 | 1.49 ± 0.65 | 1.15 ± 0.96 | 1.62 ± 1.1 |
| C=C1CC[C@H](O)C/C1=C/C=C1\CCC[C@]2(C)[C@@H]([C@H](C)/C=C/[C@H](C)C(C)C)CC[C@@H]12 | -1.49 ± 2.4 | -0.211 ± 0.41 | -1.83 ± 1.7 | -2.44 ± 1.9 |
| CN(C)C(=O)C(CCN1CCC(O)(c2ccc(Cl)cc2)CC1)(c1ccccc1)c1ccccc1 | 0.831 ± 1.1 | 0.616 ± 1.4 | 0.593 ± 1.7 | -0.932 ± 1.7 |
| O=c1cc[nH]c(=S)[nH]1 | -0.646 ± 1.9 | 1.11 ± 0.98 | -0.279 ± 2.5 | 0.14 ± 2.1 |
| N[C@@H](Cc1ccc(O)c(O)c1)C(=O)O | 0.0621 ± 1.8 | 0.345 ± 0.69 | 1.31 ± 0.9 | 0.522 ± 2 |
| Oc1c(Cl)cc(Cl)c(Cl)c1Cc1c(O)c(Cl)cc(Cl)c1Cl | -0.831 ± 1.9 | 1.92 ± 0.93 | -2.48 ± 0.61 | -13.3 ± 0.45 |
| C=CC1=C(C)c2cc3[nH]c(cc4nc(cc5[nH]c(cc1n2)c(C)c5CCC(=O)O)C(CCC(=O)O)=C4C)c(C)c3C=C | 0.0776 ± 2.3 | 1.29 ± 2 | 0.447 ± 0.95 | -1.43 ± 1.3 |
| CN1[C@@H]2CC[C@H]1C[C@@H](OC(=O)c1c[nH]c3ccccc13)C2 | 0.168 ± 1.4 | 1.48 ± 0.79 | -0.138 ± 1.6 | -1.06 ± 2.5 |
